Experiment [1] in a line: fungal growth arrest, C. neoformans – Alamar Blue, cherry-picks, dose response (AID 686998;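 active = falling signal with fitted half-maximal potency no higher than twice the top valid tested dose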). Background: The colour change of resazurin is a common sign of viable cells or microbes.
Experiment [2] can be described thus: viability loss in HepG2 hepatoma cells – cell-based, cherry-picks, set 2, cytotoxicity control, dose response (AID 687002).
Experiment [3] is described as follows: viability loss in HeLa cells – cell-based, ATP luminescence, cherry-pick samples, cytotoxicity control, dose response (AID 687004;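 active = a fitted half-maximal concentration no higher than twice the top valid tested dose, with signal falling as cells die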).
Experiment [4] in a line: C. neoformans lysis by adenylate kinase leakage – AK release luminescence, cherry-picks, dose response (AID 687000;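 active = fitted dose curve reaches 40% lysis signal rise at or below the highest valid concentration tested for that sample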;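 also: luminescent detection of adenylate kinase leaking from lysed yeast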).

In PubChem BioAssay one finds outcome data, which are given here for 34 compounds.

Potency and affinity values are given separately. Inconclusive results are not listed. A number with no mark means an inactive call. Calls of active or inactive are those of the source.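 The calls were made as follows, unless noted: active = a dose-response fit showing signal loss, with half-maximal concentration no higher than twice the top tested dose; inconclusive = flat fit between 30% and 70% signal loss, or poor fit; inactive = the rest.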

`CC(C)NC(=O)Nc1ccc2c(c1)C(=O)N([C@@H](C)CO)C[C@@H](C)[C@@H](CN(C)C(=O)NC(C)C)OCCCC[C@@H](C)O2`: the compound was called inactive in experiment [1], in experiment [2] and in experiment [3].
Consider `CC(=O)c1sc(NC(=O)c2cc(-c3ccccc3)nn2-c2ccccc2)nc1C`, for which the result in experiment [4] and in experiment [2] was inactive.
Regarding `COC(=O)C1=C(C)N(Cc2ccccc2)C(=S)N[C@H]1c1ccc(Br)cc1`, the result in experiment [1], in experiment [2] and in experiment [3] was inactive.
For the compound `C(=Nn1cnnc1)c1ccc2c(c1)CCC2`, the outcome in experiment [4] and in experiment [2] was inactive.
Consider `C[C@@H]1CN([C@H](C)CO)S(=O)(=O)c2ccc(-c3ccccc3)cc2O[C@H]1CN(C)C(=O)C1CCCCC1`, for which the outcome in experiment [4] and in experiment [2] was inactive.
Take `C[C@@H]1CCCCO[C@H](CN(C)S(=O)(=O)c2cccs2)[C@@H](C)CN([C@@H](C)CO)C(=O)c2cc(NC(=O)CCC(F)(F)F)ccc2O1`: the result in experiment [1], in experiment [2] and in experiment [3] was inactive.
As to `C[C@@H]1CCCCO[C@@H](CN(C)C(=O)CCCN(C)C)[C@@H](C)CN([C@H](C)CO)C(=O)c2cc(NC(=O)Cc3ccccc3)ccc2O1`, the compound was called inactive in experiment [1], in experiment [2] and in experiment [3].
With `C/C=C/c1ccc([C@@H]2[C@H]3CN(C(=O)Nc4ccc(OC)cc4)CCCCN3[C@H]2CO)cc1`, the compound was classed as inactive in experiment [4] and in experiment [2].
Regarding `Cc1noc(C)c1S(=O)(=O)Nc1ccc2c(c1)C(=O)N([C@@H](C)CO)C[C@@H](C)[C@H](CN(C)Cc1ccc3c(c1)OCO3)OCCCC[C@H](C)O2`, the outcome in experiment [4], in experiment [2] and in experiment [3] was inactive.
As to `Cc1ccc(N2CCN(C(CCc3ccccc3)C(=O)Nc3c(C)cccc3C)CC2)cc1` (configuration not stated), the result in experiment [4] and in experiment [2] was inactive.
For `COc1cc(NC(=O)CN2CCN(S(=O)(=O)c3ccc(C(C)C)cc3)CC2)cc(OC)c1`, the result in experiment [4], in experiment [2] and in experiment [3] was inactive.
Consider `C[C@H](CO)N1C[C@H](C)[C@H](CN(C)S(=O)(=O)c2cn(C)cn2)Oc2ncc(/C=C/c3ccccc3)cc2C1=O`, for which the result in experiment [4], in experiment [2] and in experiment [3] was inactive.
For the compound `CC(=O)c1sc(NC(=O)C2(F)C(F)(F)C(F)(F)C(F)(F)C(F)(F)C2(F)F)nc1C`, the compound was classed as inactive in experiment [4] and in experiment [2].
As to `N#C[C@H]1[C@@H](c2ccc(C#CCC3CCCC3)cc2)[C@@H](CO)N1C(=O)c1ccccn1`, the compound was classed as inactive in experiment [4] and in experiment [2].
Consider `Cc1ccc2cc(NC(=O)c3ccccc3)ccc2n1`, for which the outcome in experiment [4] and in experiment [2] was inactive.
With `COC(=O)C1=C(C)N(Cc2ccc(Br)cc2)C(=S)NC1c1cccc(Br)c1` (configuration not stated), the compound was classed as inactive in experiment [4] and in experiment [2].
On to `O=C(C1CCOCC1)N1C[C@H]2[C@@H](c3ccccc31)[C@@H](CO)N2Cc1ccccc1Cl`, for which the compound was called inactive in experiment [4] and in experiment [2].
Regarding `Cc1noc(C)c1NC(=O)N(C)C[C@H]1OCCCC[C@H](C)Oc2ccc(NC(=O)NC(C)C)cc2C(=O)N([C@@H](C)CO)C[C@@H]1C`, the outcome in experiment [1], in experiment [2] and in experiment [3] was inactive.
On to `Fc1cccc(CCN2C(=S)NC[C@@H]2Cc2ccccc2)c1`, for which the compound was classed as inactive in experiment [4], in experiment [2] and in experiment [3].
As for `Cc1ccc(NC(=S)Nc2ccc(Cl)c(Cl)c2)c(OC(F)F)c1`, the compound was called inactive in experiment [4] and in experiment [2].
As to `Cc1ccc(-n2ncc3c(SCC(N)=O)ncnc32)cc1C`, the compound was called inactive in experiment [4] and in experiment [2].
For `O=C(CC1CC1)N1[C@@H]2CN(S(=O)(=O)c3ccccc3)c3ccccc3[C@@H]2[C@@H]1CO`, the call in experiment [1] and in experiment [3] was inactive.
On to `C[C@@H]1CCCCO[C@@H](CN(C)C(=O)NC2CCCCC2)[C@H](C)CN([C@@H](C)CO)C(=O)c2cc(NS(=O)(=O)c3cn(C)cn3)ccc2O1`, for which the outcome in experiment [4], in experiment [2] and in experiment [3] was inactive.
Consider `COc1cccc(S(=O)(=O)Nc2ccc3c(c2)[C@H]2C[C@H](CC(=O)N(C)C)O[C@@H](CO)[C@H]2O3)c1`, for which the result in experiment [1], in experiment [2] and in experiment [3] was inactive.
For the compound `CC(C)CC#Cc1ccc2c(c1)O[C@H](CN(C)C(=O)C1CCC1)[C@@H](C)CN([C@@H](C)CO)S2(=O)=O`, the result in experiment [4] and in experiment [2] was inactive.
On to `CC(C)NC(=O)Nc1ccc2c(c1)CC(=O)N([C@H](C)CO)C[C@H](C)[C@@H](CN(C)C(=O)Nc1ccc3c(c1)OCO3)O2`, for which the compound was classed as inactive in experiment [4] and in experiment [2].
In the case of `CC(C)C#Cc1ccc([C@@H]2[C@H](CO)N3CCCCN(C(=O)c4ccc5c(c4)OCO5)C[C@@H]23)cc1`, the result in experiment [1], in experiment [2] and in experiment [3] was inactive.
Regarding `O=C(C[C@@H]1C=C[C@@H](NC(=O)Nc2cc(F)ccc2F)[C@H](CO)O1)NCCCN1CCOCC1`, the compound was classed as inactive in experiment [4], in experiment [2] and in experiment [3].
On to `O=C(CSc1nc(CCC2CCCC2)nc2ccccc12)NCc1ccc2c(c1)OCO2`, for which the compound was classed as inactive in experiment [4], in experiment [2] and in experiment [3].
Take `CNC[C@H]1Oc2cc(Br)ccc2S(=O)(=O)N([C@H](C)CO)C[C@H]1C`: the call in experiment [4], in experiment [2] and in experiment [3] was inactive.
Regarding `O=C(c1ccco1)N1N=C(c2cccs2)CC1c1ccc(F)cc1` (configuration not stated), the outcome in experiment [4], in experiment [2] and in experiment [3] was inactive.
`Cc1ccc(OCC(=O)NC(C)c2ccccc2)cc1` (configuration not stated): the outcome in experiment [4], in experiment [2] and in experiment [3] was inactive.
As for `COC(=O)C1=C(C)N(C)C(=S)N(C)C1c1ccc(OC)cc1` (configuration not stated), the result in experiment [4], in experiment [2] and in experiment [3] was inactive.
For `CC(C)CC#Cc1cnc2c(c1)C(=O)N([C@@H](C)CO)C[C@@H](C)[C@@H](CN(C)C(=O)c1cccc(F)c1)O2`, the compound was called inactive in experiment [4], in experiment [2] and in experiment [3].
